IL-1B inflam inh: inhibitors of inflammasome signaling (IL-1 beta secretion) | THP-1 LPS/ATP IL-1B secretion, AlphaLISA, 16 h; active compounds read low | activity change, % at 57.5 µM | 360,000 tested, 4.7% active | AID 743279; in the data active = activity change below about -50%; inconclusive = mostly about -30% to -49%
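Secreted IL-1B measured by AlphaLISA bead assay after 16 h compound exposure of THP-1 cells; compounds (final up to 57.5 uM) added 1 h before LPS (250 ng/mL) and ATP (1.25 mM) stimulation; lower signal means less secretion.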
Gal4-VP16 FLuc: inhibits Gal4-VP16 luciferase reporter, ROR gamma counter-screen | Drosophila S2 Gal4-VP16 UAS-luciferase, luminescence, 20 h | Potency, µM (series often up to 53.6 µM), without a hit: at the top dose activity, negative = inhibition, most hits filed as inhibitors | 310,000 tested, 3.5% active | AID 2546;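 also: Gal4-VP16 expression switched on by copper sulfate through the metallothionein promoter; potency is read from the fitted curve at half-maximal effect; nearly all actives have a fitted effect of over 50% in size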
RORg inh: ROR gamma (mouse) transcription inhibition. AID 2551. Potency, µM (highest dose often 53.6 µM), for inactives: at the highest dose activity change, negative = inhibition, usual class: inhibitors. Drosophila S2 Gal4-RORgamma UAS-luciferase reporter, 20 h. P51450. 310,000 tested, 5.4% active; also: potency is read from the fitted curve at half-maximal effect; nearly all actives have a fitted effect of over 60% in size
Target sequence (P51450 whole entry, looked up, the tested form may be a part): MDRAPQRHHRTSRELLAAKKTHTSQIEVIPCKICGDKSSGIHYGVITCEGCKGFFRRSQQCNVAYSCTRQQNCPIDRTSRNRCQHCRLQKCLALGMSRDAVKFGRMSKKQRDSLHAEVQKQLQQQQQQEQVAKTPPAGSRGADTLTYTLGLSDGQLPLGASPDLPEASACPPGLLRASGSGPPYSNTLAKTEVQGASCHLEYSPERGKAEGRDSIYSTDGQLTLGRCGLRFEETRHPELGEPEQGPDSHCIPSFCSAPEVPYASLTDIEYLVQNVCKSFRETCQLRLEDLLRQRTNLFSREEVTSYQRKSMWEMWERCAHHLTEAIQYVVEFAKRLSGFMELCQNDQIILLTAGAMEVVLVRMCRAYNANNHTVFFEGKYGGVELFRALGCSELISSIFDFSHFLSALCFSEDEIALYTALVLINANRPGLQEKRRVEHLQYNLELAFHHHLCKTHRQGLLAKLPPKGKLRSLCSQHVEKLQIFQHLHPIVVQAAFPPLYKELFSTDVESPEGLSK
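Luciferase reporter read in Schneider cells carrying Gal4-RORγ (mouse) and UAS-Photinus luciferase; cells given compound 1 h before 700 uM copper sulfate induction, then incubated 20 h at ambient temperature.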
DT40 TDP1 CPT: DT40-hTDP1 cell growth loss with CPT. chicken DT40 Tdp1-/-;hTDP1 cells + 20 nM CPT, ATP luminescence, 48 h. Potency, µM (series often up to 46.2 µM), for inactives: at the top dose activity change, negative = growth inhibition, actives largely listed as inhibitors. 420,000 tested, 12% active; also: potency is read from the fitted curve at half-maximal effect; nearly all actives have a fitted effect of over 55% in size
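Cell growth measured by CellTiter-Glo luminescence after a minimum 48 h, 37 C compound exposure with 20 nM CPT in Tdp1-knockout DT40 cells stably expressing hTDP1, seeded 400/well; qHTS titration format.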
TDP1 cell noCPT: qHTS for Inhibitors of human tyrosyl-DNA phosphodiesterase 1 (TDP1): qHTS in cells in absence of CPT; Potency, µM (doses to about 46.2 µM), without a hit: top-dose activity change, negative = growth inhibition, hits mostly inhibitors; AID 686978, 2013; 420,000 tested, 15% active; DT40 Tdp1-/- hTDP1 cells, no CPT, ATP luminescence, 48 h; also: potency is read from the fitted curve at half-maximal effect; nearly all actives have a fitted effect of over 55% in size
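Growth kinetics read by CellTiter-Glo luminescence after ≥48 hr at 37 °C. Cells: DT40 Tdp1-/- stably carrying human TDP1, 400 per well, compound exposure in the absence of CPT (DMSO vehicle).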
ELG1 DNA repair: ELG1-dependent DNA repair inhibition; HEK293T ELG1-luciferase reporter, luminescence, 16 h; DNA damage induced by 5-fluorouridine; Potency, µM (top dose mostly 46.1 µM), inactives show at the highest dose activity change, negative = inhibition, hits mostly inhibitors; 330,000 tested, 2.3% active; AID 504467; also: potency is read from the fitted curve at half-maximal effect; nearly all actives have a fitted effect of over 55% in size
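Step one: seed 2,000 cells per well. Step two: pin-transfer compound or DMSO alongside 5-fluorouridine. Step three: incubate 16 hr, 37 °C, 5% CO2. Step four: add ONE-Glo, wait 30 min, read luminescence.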
* marks the source's active call; other numbers are inactive results; ? = inconclusive; / = not tested or not shown; [ ] = dose if it differs, or a comment. The list is not random: actives were taken first. Their share in the collection is about 21%. Unless noted, calls follow the shape of the dose curve; as a rule, active = well fitted curve in the direction sought with a large enough effect; inconclusive = small, poorly fitted or top-dose-only effect, or another doubt; inactive = no such curve, though single readings can be large; an effect the other way counts as inactive or inconclusive. % is scaled to controls: 0 for no effect and ±100 for the full control effect.

SMILES	IL-1B inflam inh	Gal4-VP16 FLuc	RORg inh	DT40 TDP1 CPT	TDP1 cell noCPT	ELG1 DNA repair
O=c1cc(-c2ccccc2)[nH]c2ccc(F)cc12	79.2	-6.1%[96.6 µM]	?	0.92µM*	0.517µM*	?
CC1CCCC(C)N1C(=O)Cn1cc(/C=C2/C(=O)Nc3ccccc32)c2ccccc21 (stereo not given)	-54.6*	-1.2%	11.9%	18.4µM*	20.6µM*	?
COCC(=O)Nc1cc(C(=O)N2CC3(C)CC2CC(C)(C)C3)c2c(c1)nc(-c1ccncc1)n2C (stereo not given)	/	/	/	12.3%[9.04 µM]	-2.5%	/
CN(C)CCN1CCN(C2CN(Cc3cn(Cc4ccc(F)cc4)nn3)S(=O)(=O)C2)CC1 (stereo not given)	-1.3	/	/	-5.2%	-18.6%	/
C=C(CO)C1Cc2c(ccc3c(=O)c4c(oc23)COc2cc(OC)c(OC)cc2-4)O1 (stereo not given)	/	-14.0%	-4.2%	?	?	/
Oc1ccc(-c2csc(Nc3ccccn3)n2)cc1	-73.4*	-6.5%	-2.1%	?	?	?
COc1cccc(-c2cc(NC=O)c3ncc(-c4cccc(C(=O)NCCN(C)C)c4)n3c2)c1	-13.5	/	/	?	?	/
COc1cccc(NC(=O)Cn2c(=O)n(Cc3ccccc3)c(=O)c3c4c(sc32)CN(C(C)=O)CC4)c1	/	/	/	?	-46.0%	/
COCCNC(=O)C1(C(F)(F)F)C/C(=C\CCO)CCCO1 (stereo not given)	/	1.1%	8.9%	/	/	/
N#CC1=C(N)Oc2cc(N)ccc2C1c1cccc(F)c1 (stereo not given)	-14.2	-0.5%	-21.7%	?	?	2.91µM*
O=C(Nc1ccc2ccccc2c1)C(c1ccccc1F)n1c(=O)c(-c2cc3ccccc3[nH]2)nc2ccccc21 (stereo not given)	74.7	/	/	?	?	/
CC1(C(=O)Nc2cnc3ccccc3c2)CCN1Cc1ccc(-c2ccccc2)o1 (stereo not given)	-22.1	/	/	?	16.4µM*	/
Cc1c(C(=O)NCCN(C)C)sc2nc3n(c(=O)c12)CCC3	/	/	/	0.4%	-0.8%	/
O=C(O)c1c(Cl)cccc1Nc1ccccc1	-3.2	/	/	-9.7%	23.1µM*	/
CCCCCCCCCCCCCCCC(=O)OCC(O)C1OC(=O)C(O)=C1O (stereo not given)	/	-0.2%	3.7%	/	/	/
CCCc1ccc(/C=C2\C(=O)c3ccccc3C(O)=C2C(=O)OCC)cc1	/	?	11.2µM*	/	/	?
CCCC[C@@H](CN[C@H](C)CNC)NCC1CCC(C(C)(C)C)CC1 (stereo not given in full)	-67.0*	-23.7%	11.2µM*	5.8µM*	6.51µM*	?
O=C(COc1coc(CN2CCc3ccccc32)cc1=O)N1CCCCC1	11.2	/	/	7.7%	0.5%	-3.0%
O=C(Nc1cccc(-c2cn3ccccc3n2)c1)c1ccccc1	-68.4*	-5.8%	17.9%	?	?	?
CCOc1ccc(NC(=O)/C(C#N)=C\c2ccc(N3CCCC3)c(C)c2)cc1	-23.1	/	/	?	?	/
Nc1nc(Cl)cc(N2CCC(c3cc(-c4ccc(Cl)cc4)n[nH]3)CC2)n1	-5.6	?	?	3.55µM*	2.82µM*	?
CCn1c(=O)cc(SCC(=O)N2CCN(C3CCCCC3)CC2)c2ccccc21	?	-1.7%	-14.9%	-29.8%	-50.9%	?
